# Tau fluor cs – counter-screen for tau fibril formation inhibitors. 280,000 compounds, 0.93% hits. Potency, µM (highest dose often 57.7 µM), inactives show at the highest dose activity change, negative = decrease. tau K18 P301L Alexa594 fluorescence, heparin fibrillization; also: nearly all actives have a fitted effect of over 55% in size
#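 Human K18 P301L tau (15 uM unlabeled plus 0.24 uM Alexa 594-labeled, final) in 100 mM sodium acetate pH 7 was mixed with compound and 20 uM heparin and incubated 6 hr at 37 C.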
# Tau FP inhib – tau fibrillization inhibition (FP); AID 1468; K18 P301L tau heparin fibrillization, Alexa594 FP, 6 h; Potency, µM (titrated, usually from 57.7 µM), without a hit: at the top dose activity, negative = inhibition, most hits filed as inhibitors; 280,000 compounds, 0.39% hits; also: nearly all actives have a fitted effect of over 55% in size
# Target sequence (P10636 561-689 P618L limits assumed): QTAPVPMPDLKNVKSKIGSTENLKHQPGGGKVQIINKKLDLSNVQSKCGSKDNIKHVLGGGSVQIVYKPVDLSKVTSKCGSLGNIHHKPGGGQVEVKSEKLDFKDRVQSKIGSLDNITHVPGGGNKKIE
#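 FP of Alexa 594-tau after heparin (20 uM) induction. Substrate: human K18 P301L, 15 uM unlabeled, 0.24 uM labeled. Buffer 100 mM sodium acetate pH 7. 6 hr, 37 C.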
# Tau ThT inhib – inhibitors of human tau fibril formation, thioflavin T binding; P10636; recombinant tau K18 P301L, heparin-induced fibrillization, ThT fluorescence; Potency, µM (series often up to 57.4 µM), inactives show top-dose activity, negative = inhibition, usual class: inhibitors; 270,000 compounds, 2.1% hits; AID 1460; also: nearly all actives have a fitted effect of over 55% in size
#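 Fibril formation assay: tau K18 P301L at 15 uM with trace Alexa 594 label, heparin inducer 20 uM, pH 7 sodium acetate buffer, 37 C for 6 hr; endpoint ThT signal.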
# ALDH1A1 inh – blocks purified human ALDH1A1 activity. P00352. Purified ALDH1A1, NADH fluorescence, propionaldehyde substrate. Potency, µM (highest dose often 75.3 µM), without a hit: at the highest dose activity, negative = inhibition, most hits filed as inhibitors. 220,000 compounds, 7.3% hits. AID 1030; active = well fitted inhibition curve with a large enough effect, not every such curve was filed as active; inconclusive = small, poorly fitted or top-dose-only effect, or another doubt; inactive = no such curve, though single readings can be large or run the other way;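 also: plate controls were no enzyme wells and a reference inhibitor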
# Target sequence (P00352 whole entry, looked up): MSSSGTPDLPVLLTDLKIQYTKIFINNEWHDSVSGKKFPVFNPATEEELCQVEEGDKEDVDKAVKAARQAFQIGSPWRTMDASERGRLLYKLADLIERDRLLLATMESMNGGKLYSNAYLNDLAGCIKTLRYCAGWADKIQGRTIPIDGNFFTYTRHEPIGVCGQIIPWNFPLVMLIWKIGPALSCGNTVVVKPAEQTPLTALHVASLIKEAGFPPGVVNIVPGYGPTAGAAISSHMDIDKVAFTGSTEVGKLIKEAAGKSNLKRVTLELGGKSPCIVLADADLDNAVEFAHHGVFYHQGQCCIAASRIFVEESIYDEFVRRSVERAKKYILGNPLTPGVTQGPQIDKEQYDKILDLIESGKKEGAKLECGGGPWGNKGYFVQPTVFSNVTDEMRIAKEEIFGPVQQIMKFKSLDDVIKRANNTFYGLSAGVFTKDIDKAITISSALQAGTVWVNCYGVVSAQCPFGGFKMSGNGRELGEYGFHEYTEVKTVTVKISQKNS
# HPGD inh – blocks human HPGD enzyme activity. 150,000 compounds, 4.3% hits. purified HPGD, NADH fluorescence kinetic, PGE2 substrate. AID 894. Potency, µM, for the others: at the top dose activity change, negative = inhibition, actives largely listed as inhibitors. P15428; active = well fitted inhibition curve with a large enough effect, not every such curve was filed as active; inconclusive = small, poorly fitted or top-dose-only effect, or another doubt; inactive = no such curve, though single readings can be large or run the other way
#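 20 nM HPGD preincubated 15 min at room temperature with compound in 50 mM Tris-HCl pH 8, 0.01% Tween 20. Started with 1 mM NAD+ and 30 uM prostaglandin E2; NADH fluorescence (360/450 nm) read 5 times over 30-s intervals, last minus first.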
# NPSR antagonist – neuropeptide S receptor (human) antagonism, cAMP | Potency, µM (highest dose often 38.3 µM), for the others: at the highest dose activity change, negative = inhibition, most hits filed as inhibitors | CHO-NPSR cells, cAMP TR-FRET, antagonist mode | 220,000 compounds, 1% hits | Q6W5P4; also: nearly all actives have a fitted effect of over 50% in size
# The depositor's hits bear a star; ? = inconclusive; · = not tested or not shown; [ ] = remark or other dose. Rows were chosen to be rich in hits. Some 9.5% of all compounds tested hit in one or more screens of this group. Unless noted, calls follow the shape of the dose curve; as a rule, active = well fitted curve in the direction sought with a large enough effect; inconclusive = small, poorly fitted or top-dose-only effect, or another doubt; inactive = no such curve, though single readings can be large; an effect the other way counts as inactive or inconclusive. Unless noted, % is scaled to controls: 0 for no effect and ±100 for the full control effect; potency is read from the fitted curve at half-maximal effect.
SMILES,Tau fluor cs,Tau FP inhib,Tau ThT inhib,ALDH1A1 inh,HPGD inh,NPSR antagonist
Cc1ccc(NC(=O)C(NC2CCCc3ccccc32)c2ccccc2)cc1Cl (stereo not given),-2%,8%,5%,14µM*,-14%,-50%
CCOc1ccc(CNCc2c(C(=O)O)n(Cc3ccccc3C)c3cc(OC)ccc23)cc1OC,-10%,9%,-10%,·,·,·
Cc1ccc(OCC(=O)OCc2cc(=O)n3nc(C4CCCCC4)sc3n2)cc1C,0%,-2%,?,·,·,·
CN(Cc1cnccn1)Cc1c(C(=O)N2CCc3ccccc3C2)nc2ccc(Cl)cn12,11%,8%,3%,18µM*,·,13%
CC(=O)Nc1ccc(S(=O)(=O)Nc2ccc(S(=O)(=O)N3CCCC3)cc2)cc1,-4%,-13%,4%,2.8µM*,2%,7%
O=C(c1csc(Nc2ccccc2Cl)n1)N1CCCC1,-12%,-3%,-15%,22µM*,16µM*,13%[46.1 µM]
O=C(N1CCOCC1)N1CCC(n2nnc3ccccc32)CC1,0%,5%,-7%,-19%,-17%,-9%[46.1 µM]
Cc1cccc(C(=O)N2CCNC(=O)C2CC(=O)Nc2ccc(F)cc2)c1 (stereo not given),-6%,-4%,-8%,·,·,·
C=Cc1ccc(Cn2c(=O)cc(C)c3c(C)nn(-c4ccccc4)c32)cc1,-13%,-15%,-5%,·,·,·
O=C(c1cnc2c(c1)COc1ccccc1-2)c1ccccc1O,?,-8%,?,·,·,·
COc1ccc(/C=C2\SC(=S)N(CCCC(=O)Nc3ccccn3)C2=O)cc1OC,-24%,-14%,?,-10%,-20%,-11%
C=CCOC(=O)/C(=C/c1ccco1)NC(=O)/C=C/c1ccccc1,-11%,-2%,-3%,16µM*,-29%,-25%[46.1 µM]
Cc1noc(NS(=O)(=O)c2ccc(NC(=O)CSc3nc4ccccc4s3)cc2)c1C,-14%,-10%,?,10µM*,28µM*,-9%[46.1 µM]
Cc1ccc(N(CC(=O)Nc2ccccc2-c2ccccc2)S(=O)(=O)c2ccccc2)cc1,-19%,5%,-9%,-9%,-21%,-27%[46.1 µM]
O=C(NCCN1CCc2ccccc2C1)C1CC(=O)N(C2CCCC2)C1 (stereo not given),-12%,3%,-5%,35µM*,?,-9%[46.1 µM]
CC[N+](CC)(CC)CC[C@](O)(c1ccccc1)C1CCCCC1,·,·,·,-3%[20.9 µM],-6%,·
Cc1ccc(S(=O)(=O)NCCCCCC(N)=O)cc1,-2%,-2%,0%,-8%,-1%,-3%[46.1 µM]
CC(C)c1ccccc1-n1cc[nH]c1=S,1%,?,4%,10µM*,·,10%
COc1ccc2cc(-c3nc4ccc(C(=O)O)cc4[nH]3)c(=O)oc2c1,-10%,-10%,?,·,·,·
CC(C)CNC(=O)[C@H](Cc1ccccc1)NC(=O)c1ccco1,1%,-6%,8%,40µM*,-7%,-4%[46.1 µM]
C=CCn1c(C)cc(C2=NNC(=Nc3ccc(C)cc3)SC2)c1C,-20%,1%,?,1%,·,-3%
COC(=O)c1ccc(OC)c(Cn2c(=O)n(-c3cccc(Cl)c3)c(=O)c3c4c(sc32)CN(C(C)=O)CC4)c1,-6%,6%,-7%,·,·,·
CCN1/C(=C/c2cc[n+](C)cc2)C=Cc2cc(C)ccc21,11%,-5%,8.9µM*,?,-1%,-27%
COc1cc(/C=N/NC(=O)c2sc3ccccc3c2Cl)ccc1OC(=O)c1ccc([N+](=O)[O-])cc1,?,3%,1.3µM*,·,·,1%
CC(C)(C)C1CCC2(CC1)NC(=S)N(c1ccccc1)N2 (stereo not given),3%,10%,-8%,?,11µM*,-12%[46.1 µM]
SMILES,Tau fluor cs,Tau FP inhib,Tau ThT inhib,ALDH1A1 inh,HPGD inh,NPSR antagonist
CC(=O)N1CCN(c2ccc(NCc3ccc(F)cc3)cc2)CC1,?,?,25µM*,-14%,-6%,-20%[46.1 µM]
C/C(=N/NC(=O)c1ccccn1)c1ccc(O)cc1,-9%,-2%,?,·,·,18%
CC(C)NC(=O)c1ccc(-n2nc(C(F)(F)F)c3c2CCCC3)cc1,-10%,-10%,-8%,7%,-7%,5%
Cc1nc2ccccn2c1C(=O)NNS(=O)(=O)c1ccc(C(C)(C)C)cc1,8%,4%,5%,1.1µM*,-1%,5%
C/C(=N/NC(=S)Nc1cccc(C)c1)c1cccc([N+](=O)[O-])c1,?,5%,?,8.9µM*,·,-45%
COc1ccc(NC(=O)Nc2sc(NS(=O)(=O)c3ccccc3)nc2C)cc1,?,1%,?,8.9µM*,·,-2%
C=C(C)C1CCC(C)=C1CC(C)(C)/C=N\n1cnnc1 (stereo not given),2%,2%,-5%,22µM*,-14%,-6%[46.1 µM]
CN(C)CCN(Cc1cc2cc3c(cc2[nH]c1=O)OCO3)C(=S)NCC1CCCO1 (stereo not given),-14%,-6%,-16%,?,·,-12%
Nc1nnc(CC(=O)N/N=C/c2ccc(-c3ccccc3)o2)s1,-12%,2%,?,-11%,?,-18%
COc1ccccc1Nc1nnc(SCC(=O)N2CC(=O)Nc3ccccc32)s1,-16%,2%,-10%,-3%,·,3%[46.1 µM]
COc1ccccc1-c1nc2c(c(SCc3cccc(Cl)c3)n1)Cc1c(CO)cnc(C)c1O2,3%,5%,5%,·,·,·
O=C(NC(=S)Nc1ccc(-c2ccc(CO)o2)cc1)c1cccs1,-19%,0%,?,20µM*,·,-28%
O=S(=O)(Nc1ccc(S(=O)(=O)Nc2ccccc2)cc1)c1ccccc1,-13%,-9%,7%,?,-4%,-13%[46.1 µM]
O=C(NCCC1=CCCCC1)c1ccc(Br)o1,7%,10%,-9%,3.5µM*,-17%,4%[46.1 µM]
Cc1nn(C)c(C)c1S(=O)(=O)N1CCC(C(=O)NCC2COc3ccccc3O2)CC1 (stereo not given),-7%,1%,-5%,9%,-6%,5%[46.1 µM]
O=C(COC(=O)Cn1cnc2ccccc21)Nc1cccc(S(=O)(=O)N2CCOCC2)c1,-2%,0%,-2%,?,·,3%
COc1ccc(OC)c(CCNC(=O)CSc2ccsc2[N+](=O)[O-])c1,-26%,6%,?,13µM*,·,-15%
CN(C)C(=O)CN1CCN(C(=O)CCl)CC1,-3%,-2%,-5%,2.8µM*,·,14%
